Reference: PubChem BioAssay (Tox21)
Results filed as inconclusive are left out. Values without a mark were called inactive. Calls follow the shape of the dose curve; as a rule, active = well fitted activation curve with a large enough effect in the signal ratio in the repeat runs (not every such curve was filed as active); inconclusive = weak or mixed curves, or effect the other way; inactive = flat fitted curve, though single readings scatter; the % refers to the signal ratio.

experiment: qHTS assay to identify small molecule agonists of the endoplasmic reticulum stress response signaling pathway (AID 1159516); settings: ESRE-bla HeLa, ER stress beta-lactamase reporter, 5 h; series mostly up to 61 µM; activation: at the top concentration
Outline: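 Reporter HeLa cells (ESRE-beta-lactamase) underwent 5 hr compound incubation at 37 C and 5% CO2 in quantitative HTS format. Detection followed 2 hr of FRET substrate loading at room temperature.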
% is scaled to controls: 0 for no effect and ±100 for the full control effect.

Compared with O=C1Nc2ccc([N+](=O)[O-])cc2C1=O, Nc1ccc(Oc2ccc(N)c(N)c2)cc1 is lower in “activation” value: -5.38% for the first, -6.25% for the second.

First: C[C@@H](N)C(=O)O
Second: NC/C=C/C(=O)O
The “activation” value of the first is higher: 4.23% for the first, -0.505% for the second.

Compared with CCc1cc(Cl)c(OC)c(C(=O)NC[C@@H]2CCCN2CC)c1O, CN1CCC[C@@H]1Cc1c[nH]c2ccc(CCS(=O)(=O)c3ccccc3)cc12 is lower in “activation” value: 2.04% for the first, 1.99% for the second.

First: CC1(O)CSC(C)(O)CS1 (stereo not drawn)
Second: C[C@]12CCC(=O)C=C1CC[C@@H]1[C@@H]2CC[C@@]2(C)[C@H]1CC[C@]2(O)C(=O)CO
The “activation” value of the first is higher: 1.55% for the first, -4.45% for the second.

First: Cc1nc(N)nc(N)c1-c1ccc(Cl)c(Cl)c1
Second: Cc1nc(-c2ccccn2)ncc1C(=O)Nn1cc(C)c2cc(F)ccc21
The “activation” value of the first is lower: -1.17% for the first, -0.0807% for the second.

Going from Cc1c(-c2ccccc2)oc2c(C(=O)OCCN3CCCCC3)cccc2c1=O to Cc1cccc(C)c1NC(=O)CN1CCCCCC1, the “activation” value falls from 0.273% to -2.24%.

First: CCCCCCCOC(=O)CCC
Second: CCCCCCCCCC#N
The “activation” value of the first is higher: 1.25% for the first, -0.523% for the second.

Going from CCCCCCCCCCCCCCCCOP(=O)([O-])OCC[N+](C)(C)C to CCCCCCCCc1ccc(S(=O)(=O)O)cc1, the “activation” value rises from -2.31% to -0.373%.

Going from CCCCCCOc1ccc(N)cc1 to CCCCNc1ccc(C(=O)OCCN(CC)CC)cc1, the “activation” value falls from 0.198% to -1.17%.

Compared with CN1CCN(C2=Nc3cc(F)ccc3Cc3ccccc32)CC1, CC(C)C[C@H](NC(=O)OCC1c2ccccc2-c2ccccc21)C(=O)O is lower in “activation” value: -1.76% for the first, -2.9% for the second.

Compared with O=Cc1ccc(O)c(O)c1O, Cc1ccc(C(C)C)cc1O is lower in “activation” value: 1.28% for the first, -0.61% for the second.

Going from CC(=O)Oc1cc(C(C)C)c(OCCN(C)C)cc1C to CCOc1ccccc1N, the “activation” value rises from -1.39% to 1.18%.

Going from CC(C)=CCC[C@](C)(O)[C@@H]1CC=C(C)CC1 to O=c1[nH]cnc2c1ncn2[C@@H]1O[C@H](CO)[C@@H](O)[C@H]1O, the “activation” value rises from -1.37% to 1.3%.

In the case of CC1=NN(c2cc(Cl)c(S(=O)(=O)O)cc2Cl)C(=O)C1N=Nc1ccc(S(=O)(=O)O)cc1 (stereo not drawn), the “activation” value is reported as 10.2%.

First: O=C1CCN(c2ccccc2)N1
Second: CC(C)c1ccccc1
The “activation” value of the first is lower: -5.63% [at 78.8 µM] for the first, -4.84% [at 78.8 µM] for the second.

Going from Cc1cc2nc(N)sc2cc1C to OCc1c2ccccc2cc2ccccc12, the “activation” value rises from 1.33% [at 78.8 µM] to 5.62% [at 78.8 µM].

First: COc1ccc(Nc2ccc(OC)cc2)cc1
Second: O=C(CC(=O)C(F)(F)F)c1ccccc1
The “activation” value of the first is higher: 0.655% [at 78.8 µM] for the first, -1.34% [at 78.8 µM] for the second.

Going from C[C@]12C(=O)OC(=O)[C@H]1[C@H]1C=C[C@@H]2C1 to CC1=C2[C@H](/C=C(\C)C(=O)O)CC[C@@H](C)[C@H]2CC1, the “activation” value falls from -0.0128% [at 78.8 µM] to -2.44% [at 78.8 µM].

With CCOC(=O)CS the “activation” value was -0.733% [at 78.8 µM].

For COC(=O)c1ccc2cc(C(=O)OC)ccc2c1, the “activation” value was -2.75% [at 28.5 µM].

In the case of NC(Cc1ccc(F)cc1)C(=O)O (stereo not drawn), the activation is reported as -3.08% [at 6.95 µM].
